High-throughput results: PubChem, National Center for Advancing Translational Sciences (NCATS)
ClpP mod = qHTS Assay for Activators of ClpP. hit rate 1.9% among 340,000. ATP-dependent Clp protease proteolytic subunit (Bacillus subtilis (strain 168)), P80244. Potency, µM (titrated, usually from 57.5 µM), for the others: at the top dose activity change, negative = active. purified B. subtilis ClpP, FRET peptide cleavage, 20 min; active = well fitted falling curve with a large enough effect; inconclusive = small, poorly fitted or top-dose-only effect; inactive = no such curve, though single readings can be large or run the other way; also: potency is read from the fitted curve at half-maximal effect; the source files actives as falling curves though it sought activators and does not explain the sign; nearly all actives have a fitted effect of over 65% in size
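Purified B. subtilis ClpP, 10 microg/mL final in Tris/HCl pH8 with KCl, BSA, glycerol and Tween-20, cleaved an Abz/nitrotyrosine-quenched decapeptide. Fluorescence (ex 320, em 430) was read at 0 and 20 min at room temperature. Delta was normalized to 5.8 microM ADEP and DMSO/no-enzyme controls.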
mIDH1 inhibitor = inhibitors of human mutant IDH1 R132H; IDH1-R132H enzyme, NADPH consumption, diaphorase/resazurin fluorescence; Potency, µM (titrated, usually from 76.6 µM), without a hit: at the top dose activity change, negative = inhibition, hits mostly inhibitors; hit rate 0.093% among 390,000; also: potency is read from the fitted curve at half-maximal effect; % is scaled to controls: 0 for no effect and ±100 for the full control effect; nearly all actives have a fitted effect of over 65% in size
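IDH1-R132H (0.5 ug/mL dispensed) in pH 7.5 Tris buffer was preincubated 30 min with compound, then given a substrate mix of 0.016 mM NADPH and 2 mM alpha-KG for 80 min at room temperature; remaining NADPH was read by diaphorase/resazurin fluorescence.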
S-ASM inh = inhibitors of human secretory acid sphingomyelinase; P17405; placental ASM, HMU-PC fluorogenic substrate, 60 min; Potency, µM (titrated, usually from 57.5 µM), for the others: at the highest dose activity change, negative = inhibition, most hits filed as inhibitors; hit rate 0.006% among 340,000; also: potency is read from the fitted curve at half-maximal effect
Target sequence (P17405 47-631 limits assumed): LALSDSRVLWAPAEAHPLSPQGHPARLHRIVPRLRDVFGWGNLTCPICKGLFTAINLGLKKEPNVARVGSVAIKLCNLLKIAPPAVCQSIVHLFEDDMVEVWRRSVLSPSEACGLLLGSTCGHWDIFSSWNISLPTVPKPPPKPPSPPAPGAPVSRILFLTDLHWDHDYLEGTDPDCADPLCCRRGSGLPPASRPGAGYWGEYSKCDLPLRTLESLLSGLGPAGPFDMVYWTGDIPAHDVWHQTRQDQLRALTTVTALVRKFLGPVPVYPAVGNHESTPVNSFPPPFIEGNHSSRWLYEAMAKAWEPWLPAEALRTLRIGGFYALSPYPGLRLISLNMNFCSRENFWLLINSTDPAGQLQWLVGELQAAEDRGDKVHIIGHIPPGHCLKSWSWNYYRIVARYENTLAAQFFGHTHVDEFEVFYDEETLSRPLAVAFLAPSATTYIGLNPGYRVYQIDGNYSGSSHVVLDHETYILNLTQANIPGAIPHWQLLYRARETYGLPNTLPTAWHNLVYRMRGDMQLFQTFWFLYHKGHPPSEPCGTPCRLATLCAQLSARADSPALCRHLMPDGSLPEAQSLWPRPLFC
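HMU-PC0 cleavage (9 uM final) by human placental ASM, 60 min at 37 °C following 10 min compound exposure at RT; stopped at pH 10, fluorescence Ex 386/Em 447 nm.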
RGS4 inhibitor = human RGS4 inhibition. P49798. Transcreener GDP fluorescence polarization, RGS4-accelerated GTP hydrolysis. Potency, µM (doses to about 114 µM), without a hit: at the highest dose activity change, negative = inhibition, usual class: inhibitors. hit rate 0.039% among 390,000. AID 504845; also: potency is read from the fitted curve at half-maximal effect; % is scaled to controls: 0 for no effect and ±100 for the full control effect; nearly all actives have a fitted effect of over 75% in size
Target sequence (P49798 whole entry, looked up): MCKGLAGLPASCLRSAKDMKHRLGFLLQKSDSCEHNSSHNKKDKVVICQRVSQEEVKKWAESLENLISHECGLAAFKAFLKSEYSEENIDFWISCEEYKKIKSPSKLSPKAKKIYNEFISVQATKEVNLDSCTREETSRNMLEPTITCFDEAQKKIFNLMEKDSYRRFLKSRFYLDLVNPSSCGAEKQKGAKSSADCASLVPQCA
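MLSMR compounds (23 nl, pin-transferred) preincubated 10 min at room temperature with a 500nM (2x) first reagent, then RGS4 at 900nM (2x) plus Transcreener GDP mix added; fluorescence polarization (620/688 nm) read before and after 90 min at 30 °C.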
LDHA block = LDHA (human) enzyme inhibition. P00338. purified LDHA, NADH/diaphorase-resazurin fluorescence; active compounds read low. activity change, % (values are at about 110 or 230 µM). hit rate 0.15% among 480,000; in the data active = activity change below about -30%; inconclusive = mostly about -25% to -30%;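 also: plate controls were DMSO wells for no effect and wells without enzyme for full effect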
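LDH5 2 nM; NADH 0.06 mM, pyruvate 0.2 mM; 200 mM Tris pH 7.4, EDTA, Tween-20; 5 min RT. Detection: diaphorase 0.133 mg/mL + resazurin 37 µM, fluorescence ex540/em590 at 0 and 20 min; normalized to enzyme-free and DMSO wells.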
Mito fusion yeast = blocks mitochondrial division or promotes mitochondrial fusion; Potency, µM (doses to about 46.1 µM), without a hit: at the top dose growth rescue (activation), usual class: activators; S. cerevisiae fusion-defective mutant growth rescue, CellTiterGlo 48 h; hit rate 0.23% among 320,000; also: potency is read from the fitted curve at half-maximal effect; % of control where 0% means no effect; nearly all actives have a fitted effect of over 45% in size
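S. cerevisiae fusion-defective temperature-sensitive mutants (e.g. fzo1-1, mgm1-5) grown 48 h at 37C in YPEG (ethanol/glycerol non-fermentable) medium with 23 nl compound per well; growth rescue read as CellTiterGlo luminescence.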
Resorufin autofl = counter-screen for mutant IDH1 inhibitors: fluorescence interference. Resorufin detection reagent fluorescence interference, cell-free. 750 tested, under 10 active. shares compounds with mIDH1 inhibitor. inhibition of signal, % at 51.2 µM;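 also: 0% = wells with normal resorufin and full inhibition = wells lacking resorufin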
WT IDH1 inh = selectivity of mutant IDH1 inhibitors: human wild-type IDH1; WT IDH1 enzyme, NADPH diaphorase/resazurin fluorescence; hit rate 9% among 750; shares compounds with mIDH1 inhibitor; Potency, µM (titrated, usually from 115 µM), without a hit: at the highest dose activity change, negative = inhibition, actives largely listed as inhibitors;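 also: potency is read from the fitted curve at half-maximal effect; 0% = full WT IDH1 enzyme control and full inhibition = no enzyme wells; nearly all actives have a fitted effect of over 55% in size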
mIDH1 confirm = confirmation of human mutant IDH1 inhibitors; shares compounds with mIDH1 inhibitor; IDH1 R132H enzyme, NADPH diaphorase/resazurin fluorescence; Potency, µM (highest dose often 76.6 µM), without a hit: at the highest dose activity change, negative = inhibition, usual class: inhibitors; hit rate 83% among 750; also: potency is read from the fitted curve at half-maximal effect; nearly all actives have a fitted effect of over 50% in size
The depositor's hits bear a star; i = inactive; ? = inconclusive; . = not tested or not shown; [ ] = another dose, or the depositor's remark. The sample as a whole holds a higher share of hits than the screen did. Unless noted, calls follow the shape of the dose curve; as a rule, active = well fitted curve in the direction sought with a large enough effect; inconclusive = small, poorly fitted or top-dose-only effect, or another doubt; inactive = no such curve, though single readings can be large; an effect the other way counts as inactive or inconclusive.

SMILES	ClpP mod	mIDH1 inhibitor	S-ASM inh	RGS4 inhibitor	LDHA block	Mito fusion yeast	Resorufin autofl	WT IDH1 inh	mIDH1 confirm
Cc1ccc(C2c3c(-c4ccccc4O)n[nH]c3C(=O)N2Cc2ccncc2)cc1 (stereo not drawn)	-2%	?	-9%	-3%	-7	-2%	2	4%	35µM*
CCCc1ccc(NC(=O)Cc2n[nH]c(=O)c3ccccc23)cc1	.	.	.	.	6	.	.	.	.
CCC(=O)N(CCC1(c2ccccc2OC)CCOC(C(C)C)C1)Cc1ccco1 (stereo not drawn)	.	?	-1%	-15%	8	20%	3	7%	40µM*
CC(C)CCNC(=O)C(c1ccc(O)cc1)N(C(=O)C1COc2ccccc2O1)c1cccc(O)c1 (stereo not drawn)	.	?	-7%	?	1	7%	6	14%	?
Cn1ncc2c(Nc3ccc(Br)cc3)nc(Nc3ccc(Br)cc3)nc21	.	33µM*	-29%	-5%	-8	-43%	-4	4%	11µM*
Cc1ccc(-c2noc(CNc3ccccc3F)n2)cc1	.	.	.	.	16	.	.	.	.
COc1ccc(NC(=O)c2c[nH]n3c(=O)cc(C4CCN(C(=O)OC(C)(C)C)CC4)nc23)cc1Cl	-4%	41µM*	18%	-38%	-16	2%	-5	32µM*	20µM*
COc1ccc(N(C(=O)c2snc(C(N)=O)c2N)C(C(=O)NC2CCCCC2)c2ccc(C)o2)cc1 (stereo not drawn)	.	?	249%	9%	-9	9%	2	2%	?
COc1ccc(N2C(=O)CCSC23C(=O)N(Cc2ccc(F)cc2)c2ccccc23)cc1Cl (stereo not drawn)	1%	?	.	-6%	4	.	3	1%	32µM*
CN(C)S(=O)(=O)c1ccc(=O)n(Cc2ncc(-c3ccc(F)cc3)o2)c1	.	.	.	.	-12	.	.	.	.
Cc1cccc2c(N)c3c(nc12)N(C)CC3	5%	2%	131%	-10%	-11	-6%	.	.	.
O=C1CCSc2ccc(C(=O)Nc3ccc(Oc4ccccc4)cc3)cc2N1	.	.	.	.	-1	.	.	.	.
CC1=NS(=O)(=O)NC(C)=C1CCC(=O)Nc1ccc(C(C)(C)C)cc1	.	.	.	.	2	.	.	.	.
CC(C)Cc1cc(C(=O)N2N=C(C(F)F)CC2(O)C(F)F)c2ccccc2n1 (stereo not drawn)	0%	2%	-5%	15%	-5	6%	.	.	.
Cc1c(C)c2c(OCC(=O)O)cc3c(c2oc1=O)CCC(C)(C)O3	4%	?	194%	-4%	-1	-5%	1	?	18µM*
CC(OC(=O)c1ccc(S(=O)(=O)NCc2ccco2)cc1)C(=O)Nc1ccc(Cl)cn1 (stereo not drawn)	-1%	5%	-5%	-6%	-3	0%	.	.	.
Cc1ccc(S(=O)(=O)CCc2nnc(NC(=O)CCl)s2)cc1C	.	?	3%	-12%	-19	-14%	-1	-6%	32µM*
Cc1sc(NC(=O)CCC(=O)O)c(C(N)=O)c1-c1ccc(C(C)C)cc1	.	.	.	.	10	.	.	.	.
CCOc1ccc2c(c1)N(C(=O)CN1C(=O)CCC1=O)C(C)(C)C=C2C	32µM*	2%	0%	-12%	-3	2%	.	.	.
Cc1c(-c2ccccc2)nc2ccccc2c1C(=O)O	-2%	1%	2%	16%	?	3%	.	.	.
CCNC(=O)NC(=O)C(C)N(C)CCC(=O)NC (stereo not drawn)	.	.	.	.	4	.	.	.	.
O=C(NC1CCCCC1)C(c1ccccc1)N(Cc1ccco1)C(=O)Cn1cnc2ccccc21 (stereo not drawn)	-2%	12µM*	-16%	7%	1	3%	-2	-8%	6.3µM*
O=C(c1ccc2ccccc2c1O)N1CCN(S(=O)(=O)c2ccc(Cl)cc2)CC1	.	.	.	.	13	.	.	.	.
COc1ccccc1NC(=O)COc1nc(C(C)C)c2c(c1C#N)CC(C)(C)OC2	.	.	.	.	7	.	.	.	.
CC(C)=CC(=O)N(CC1CCOC1)C1CC1 (stereo not drawn)	.	.	.	.	1	.	.	.	.
CCOC(=O)c1c(NC(=O)COC(=O)c2ccccc2NC)sc(C(=O)N(C)C)c1C	3%	12µM*	i	-19%	1	3%	-4	10%	4.5µM*
O=C(O)c1ccc(Cl)c(S(=O)(=O)N(Cc2ccccc2)c2ccccc2Cl)c1	-1%	29µM*	8%	17%	-3	?	8	-4%	32µM*
COc1ccc(OC(=O)c2cc(-c3ccc4c(c3)OCCO4)on2)cc1	-6%	15%	.	-4%	3	.	.	.	.
CCOc1ccc(CCNC(=O)Cn2ncn3c(cc4ccccc43)c2=O)cc1OCC	-4%	-15%	.	11%	-6	.	.	.	.
COc1ccccc1/C=C1\SC(=O)N(CC(=O)NCCCn2ccnc2)C1=O	-2%	-8%	3%	-17%	-3	0%	.	.	.
